Where “and” joins values, the source holds several entries; their conditions need not be identical. Identical values can stand only once. A structure can be active in one record and inactive in another. Calls of active or inactive are those of the source. How the source made its calls: active means hit-call score of the fitted dose curve at least 0.9, where 1 is the maximum; inactive means score below 0.9.

Data on 39 compounds can be found in PubChem BioAssay (EPA / NIEHS).

Read-out in the experiment: Matrix Metallopeptidase 1 (MMP1), MMP1 (gene 4312)
As to the kind of experiment: BSK_BE3C_MMP1: BioMAP Diversity Plus: BE3C Assay for Matrix Metallopeptidase 1 (MMP1) Biomarker Activity (AID 2283024). The settings on record: primary human bronchial epithelial cells; actives raise or lower the signal. The method, then: BSK_BE3C is a cell-based, multiplexed-readout assay that uses bronchial epithelial cell, a human lung primary cell, with measurements taken at 24 hours after chemical dosing in a 96-well plate.BSK_BE3C_MMP1 is an assay component measured in the BSK_BE3C assay. It measures MMP-1 antibody related to regulation of gene expression using ELISA technology.Data from the assay component BSK_BE3C_MMP1 was analyzed into 1 assay endpoint. This assay endpoint, BSK_BE3C_MMP1, was analyzed with bidirectional fitting relative to DMSO as the negative control and baseline of activity. Using a type of binding reporter, gain or loss-of-signal activity can be used to understand changes in the signaling as they relate to the gene MMP1. Furthermore, this assay endpoint can be referred to as a primary readout, because this assay has produced multiple assay endpoints where this one serves a signaling function. To generalize the intended target to other relatable targets, this assay endpoint is annotated to the protease intended target family, where the subfamily is matrix metalloproteinase.
The levels of cell surface (or secreted, indicated by the prefix "s") biomarker endpoints were measured by ELISA. Overt cytotoxicity to cells in confluent adherent cultures (all systems other than the BT system) was assessed by measuring total protein levels using sulforhodamine B (SRB) staining in parallel cultures at the time of biomarker measurements, indicated as SRB endpoints. For proliferation assays for adherent cell types, individual cell types are cultured at sub-confluence and relative cell numbers quantified by SRB staining at time points optimized for each system (48 h: 3C and CASM3C systems; 72 h: BT and HDF3CGF systems; 96 h: SAg system). SRB was performed by staining cells with 0.1% SRB after fixation with 10% TCA and reading wells at 560 nm.Viability and proliferation of PBMC (T cells) was quantified by Alamar Blue reduction for the SAg and BT systems. For PBMC viability (referred to as PBMC Cytotoxicity within the assay endpoint names), cells were plated (75,000/well in a 96-well plate) and then chemical samples added for 1 h before addition of activators, SEB and TSST-1 (20 ng/mL final concentration each). Cells were incubated for 90 h. Then, Alamar Blue (20 uL/well) (Invitrogen, Cat DAL1100) was added for 6 h, and the plates were read with a fluorescence microplate reader at 546/580 nm (excitation/emission). For PBMC proliferation, cells were plated and activated as above but incubated for only 16 h prior to addition of Alamar Blue. Plates were read after 6 h.
With `CNC(=O)ON=CC(C)(C)SC`, the outcome was inactive. `O=C(Nc1ccccc1)Nc1ccnc(Cl)c1`: the result was inactive. As for `COP(N)(=O)SC` (stereo not given), the outcome was inactive. The same measure, in the same setting: the entry for `COc1nc(C)nc(NC(=O)NS(=O)(=O)c2ccccc2Cl)n1` is “inactive”. In the case of `CS/C(C)=N/OC(=O)N(C)SN(C)C(=O)O/N=C(\C)SC`, the result was inactive.

What is called AC50 is the midpoint of the concentration-response curve, whichever way the signal moves. With `CC1COC(Cn2cncn2)(c2ccc(Oc3ccc(Cl)cc3)cc2Cl)O1` (stereo not given), the half-maximal activity concentration (AC50) was 32.2 µM (active).

For the compound `Fc1ccc(Oc2ccnc3cc(Cl)cc(Cl)c23)cc1`, the AC50 is 35.9 µM (active). On to `CCON=C(CC)C1=C(O)CC(c2c(C)cc(C)cc2C)CC1=O` (stereo not given), for which the result was inactive.

As to `COc1ccc(C(c2ccc(OC)cc2)C(Cl)(Cl)Cl)cc1`, the AC50 is 6.22 µM (active). With `N#Cc1cc(Br)c(O)c(Br)c1`, the outcome was inactive. For `CCOP(=S)(OCC)SCn1c(=O)oc2cc(Cl)ccc21`, the outcome was inactive. `CCNc1nc(Cl)nc(NC(C)C)n1`: the result was inactive.

Regarding `CCCCNC(=O)OCC#CI`, the AC50 was 32.9 µM (active).

For the compound `CCCCNC(=O)n1c(NC(=O)OC)nc2ccccc21`, the outcome was inactive. Regarding `CCCCC(CC)COC(=O)c1ccccc1C(=O)OCC(CC)CCCC` (stereo not given), the result was inactive. Consider `N#CC(CCc1ccc(Cl)cc1)(Cn1cncn1)c1ccccc1` (stereo not given), for which the outcome was inactive. For `Cc1cc(Cl)ccc1OCC(=O)O`, the result was inactive. For `CC(C)(C)c1ccc(CSc2cnn(C(C)(C)C)c(=O)c2Cl)cc1`, the outcome was inactive. Take `COC(=O)c1ccccc1C(=O)OC`: the result was inactive. Consider `CC(C)Oc1cc(-n2nc(C(C)(C)C)oc2=O)c(Cl)cc1Cl`, for which the AC50 is 7.66 µM (active). Turning to `C=CCC1=C(C)[C@@H](OC(=O)[C@@H]2[C@@H](C=C(C)C)C2(C)C)CC1=O`, the result was inactive. On to `CCOc1cc(Oc2ccc(C(F)(F)F)cc2Cl)ccc1[N+](=O)[O-]`, for which the AC50 was 7.63 µM (active). In the case of `CCNc1nc(Cl)nc(NCC)n1`, the result was inactive. Turning to `C=CCC1=C(C)C(OC(=O)C2C(C=C(C)C)C2(C)C)CC1=O` (stereo not given), the concentration at half-maximal activity (AC50) is 9.44 µM (active) and 7.51 µM (active); the outcome was inactive. `CC1=C(C(=O)Nc2ccccc2)SCCO1`: the outcome was inactive. Turning to `O=C(O)c1nc(Cl)ccc1Cl`, the outcome was inactive. Take `Oc1ccccc1-c1ccccc1`: the result was inactive. As to `CO/C=C(/C(=O)OC)c1ccccc1Oc1cc(Oc2ccccc2C#N)ncn1`, the outcome was inactive. Take `C#CCOS(=O)OC1CCCCC1Oc1ccc(C(C)(C)C)cc1` (stereo not given): the result was inactive. With `CCCCOC(=O)c1ccccc1C(=O)OCCCC`, the result was inactive. Regarding `CNC(=S)S`, the outcome was inactive. As to `Cc1ccc(-c2c(Cl)nc(C#N)n2S(=O)(=O)N(C)C)cc1`, the outcome was inactive. Consider `CON(C)C(=O)Nc1ccc(Cl)c(Cl)c1`, for which the outcome was inactive.

Regarding `CCCN(CCC)c1c([N+](=O)[O-])cc(S(N)(=O)=O)cc1[N+](=O)[O-]`, the AC50 is 36 µM (active) [middle of 4 runs]. For `COc1cnc(OC)n2nc(NS(=O)(=O)c3c(OCC(F)F)cccc3C(F)(F)F)nc12`, the result was inactive. As to `Cc1c(F)c(F)c(COC(=O)C2C(/C=C(\Cl)C(F)(F)F)C2(C)C)c(F)c1F` (stereo not given), the outcome was inactive.

Consider `CC(Oc1ccc(Cl)cc1Cl)C(=O)O` (stereo not given), for which the result was inactive. Consider `CN(C)C(=S)SSC(=S)N(C)C`, for which the AC50 was 14.2 µM (active). For `CCCC1COC(Cn2cncn2)(c2ccc(Cl)cc2Cl)O1` (stereo not given), the outcome was inactive.
